Drawing on PubChem BioAssay (NCATS), this text covers Potency and outcome for 9 compounds.

Unmarked numbers belong to inactive results. Results filed as inconclusive are left out. Calls of active or inactive are those of the source. Unless noted, calls come from the whole dose curve; as a rule, active = well fitted curve in the direction sought with a large enough effect; inconclusive = small, poorly fitted or top-dose-only effect, or another doubt; inactive = no such curve, though single readings can be large; an effect the other way counts as inactive or inconclusive. Where only a bound is given, the exact number is not on record here.

In test [1] the target is Glucocorticoid receptor (Homo sapiens) (UniProt P04150). Put plainly: GR-GFP Redistribution (AID 450;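 active = compounds whose dose series gives a full or clear partial fitted curve of increased nuclear translocation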; note: potency is the fitted concentration of half-maximal effect). The following applies: U2OS GR-GFP nuclear translocation, laser cytometry, 2 h.
Sequence of Glucocorticoid receptor (Homo sapiens) (P04150 whole entry, looked up, the tested form may be a part): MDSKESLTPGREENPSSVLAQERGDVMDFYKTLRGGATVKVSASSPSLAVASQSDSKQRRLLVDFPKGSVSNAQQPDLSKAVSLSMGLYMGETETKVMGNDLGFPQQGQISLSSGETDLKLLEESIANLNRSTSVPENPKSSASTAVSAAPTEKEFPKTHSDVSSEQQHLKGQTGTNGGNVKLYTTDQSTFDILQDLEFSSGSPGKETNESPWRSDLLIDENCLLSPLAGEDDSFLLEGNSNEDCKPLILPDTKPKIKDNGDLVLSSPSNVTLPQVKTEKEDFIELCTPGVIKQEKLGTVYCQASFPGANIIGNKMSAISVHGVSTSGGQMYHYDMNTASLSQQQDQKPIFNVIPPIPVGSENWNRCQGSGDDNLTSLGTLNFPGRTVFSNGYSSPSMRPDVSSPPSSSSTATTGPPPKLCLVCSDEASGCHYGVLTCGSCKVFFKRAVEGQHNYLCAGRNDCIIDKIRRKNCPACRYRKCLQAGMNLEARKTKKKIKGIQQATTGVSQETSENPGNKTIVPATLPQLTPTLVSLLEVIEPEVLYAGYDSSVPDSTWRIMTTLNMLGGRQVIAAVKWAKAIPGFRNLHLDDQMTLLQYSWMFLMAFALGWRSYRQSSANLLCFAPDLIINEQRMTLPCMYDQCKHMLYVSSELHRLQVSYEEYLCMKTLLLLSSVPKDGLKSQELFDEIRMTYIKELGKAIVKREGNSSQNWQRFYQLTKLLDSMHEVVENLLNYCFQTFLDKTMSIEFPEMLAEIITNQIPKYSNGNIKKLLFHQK
The target is the same in test [2]. Kind of test: GR-EFC Redistribution (AID 451; calls by dose curve; note: potency is the fitted concentration of half-maximal effect). The following applies: CHO-K1 GR-EFC translocation, beta-gal luminescence, 2 h. In a few lines: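 CHO-K1 cells stably expressing nuclear-localized β-gal enzyme acceptor and GR fused C-terminally to the enzyme donor fragment; ligand-driven nuclear translocation restores β-gal by complementation. Compounds titrated up to 46 uM final, 2 h at 37 °C; luminescence read.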

The target of test [3] is Mitogen-activated protein kinase 10 (Mus musculus) (UniProt Q61831). Kind of test: JNK3 AlphaScreen Assay (AID 530; active = well fitted curve in either direction with a large enough effect, not every such curve was filed as active;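 note: kinase came from lysate of stimulated human HepG2 cells; signal reports phosphorylation of biotinylated GST-cJun 1-79 at Ser73 with 10 µM ATP; series mostly up to about 57 µM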). In a few lines: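 JNK3 came from HepG2 lysates pre-activated with IL-1beta and TNF-alpha and phosphorylated biotinylated GST-cJun (1-79) at 10 uM ATP, pH 7.6, room temperature. Compounds were titrated. AlphaScreen signal used anti-phospho-cJun (Ser73) antibody.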
On the technique in general: Alpha assays give light when donor and acceptor beads are brought close together.

Test [4] has as its target Cytochrome P450 2D6 (Homo sapiens) (UniProt P10635). Put plainly: qHTS Assay for Inhibitors and Substrates of Cytochrome P450 2D6 (AID 891). Note: potency is the fitted concentration of half-maximal effect; nearly all actives have a fitted effect of over 60% in size. Summed up: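 Human CYP2D6 (5 nM) with 30 uM Luciferin-ME EGE (at Km) in 100 mM KPO4, compound preincubated 10 min, then NADPH regeneration system for 60 min at room temperature. Luciferin read by luminescence; normalized to 1.43 uM quinidine.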
Background: In qHTS, concentration-response curves come from the screen itself.

In test [5] the target is Ubiquitin carboxyl-terminal hydrolase 1 (Homo sapiens) (UniProt O94782). Put plainly: Inhibitors of USP1/UAF1: Pilot qHTS (AID 504865). Note: nearly all actives have a fitted effect of over 35% in size. Note: potency is the fitted concentration of half-maximal effect. In a few lines: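 Kinetic fluorescence assay: 1nM USP1/UAF1, 15 min compound preincubation, then 150nM Ub-Rho; 480/540 nm.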
Sequence of Ubiquitin carboxyl-terminal hydrolase 1 (Homo sapiens) (O94782 whole entry, looked up): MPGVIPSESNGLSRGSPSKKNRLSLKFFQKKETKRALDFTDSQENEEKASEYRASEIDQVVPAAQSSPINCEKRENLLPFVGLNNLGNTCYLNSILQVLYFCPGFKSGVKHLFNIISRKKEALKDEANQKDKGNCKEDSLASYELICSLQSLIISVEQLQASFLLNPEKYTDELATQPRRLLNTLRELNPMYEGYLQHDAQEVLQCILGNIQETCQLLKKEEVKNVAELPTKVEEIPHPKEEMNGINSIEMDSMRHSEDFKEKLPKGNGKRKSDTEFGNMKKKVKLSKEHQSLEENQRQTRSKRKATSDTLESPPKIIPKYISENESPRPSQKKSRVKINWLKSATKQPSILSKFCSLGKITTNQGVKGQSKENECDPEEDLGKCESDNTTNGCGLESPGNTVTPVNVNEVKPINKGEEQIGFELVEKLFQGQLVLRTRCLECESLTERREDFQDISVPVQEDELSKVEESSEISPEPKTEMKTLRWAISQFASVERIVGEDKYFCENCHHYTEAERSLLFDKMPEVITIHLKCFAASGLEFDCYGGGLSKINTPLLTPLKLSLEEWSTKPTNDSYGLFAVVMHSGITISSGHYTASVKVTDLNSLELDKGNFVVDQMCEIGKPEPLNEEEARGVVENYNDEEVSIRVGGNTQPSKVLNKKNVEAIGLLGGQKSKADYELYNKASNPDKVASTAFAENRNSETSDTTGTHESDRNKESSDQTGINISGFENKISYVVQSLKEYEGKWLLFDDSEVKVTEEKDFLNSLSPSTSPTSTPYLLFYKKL
Test [6] concerns the target DNA dC->dU-editing enzyme APOBEC-3G (Homo sapiens) (UniProt Q9HC16). Kind of test: qHTS for inhibitors of Vif-A3G interactions: Validation (AID 588379). In a few lines:
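HeLa cells stably expressing Vif and A3G-eYFP, 700 cells/well, incubated overnight at 37 deg C, then exposed to compound overnight at 37 deg C. Inhibition of Vif-mediated degradation read as increased yellow fluorescence (Ex 488/Em 500-530) by laser-scanning cytometry.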

Test [7] concerns Zika virus NS2B-NS3 protease. Kind of test: Primary screen GU AMC qHTS for Zika virus inhibitors (AID 1347154). Note: nearly all actives have a fitted effect of over 70% in size. Note: potency is the fitted concentration of half-maximal effect. In a few lines:
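Unlinked Zika NS2B hydrophilic domain/NS3 protease domain noncovalent complex (25 nM final) in 10 mM Tris-HCl pH 8.0, 0.01% Tween 20, with AMC peptide substrate. Fluorescence (ex 340, em 450 nm) change over 15 min, room temperature; percent inhibition fitted to 4-parameter Hill equation.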

Test [8] has as its target 3',5'-cyclic-AMP phosphodiesterase 4B (Homo sapiens) (UniProt Q07343). Kind of test: qHTS Assay for Inhibitors of PDE-IV (AID 607; active = well fitted activation curve with a large enough effect in the main read-out, with a control signal flat, not every such curve was filed as active). In a few lines:
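HEK293 ACTOne cells with CNG channel (1000/well), endogenous PDE4; membrane potential dye, compounds up to 22.9 uM final. Fluorescence Ex 535/Em 590; RO 20-1724 (100 uM final) as reference.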

Test [9] has as its target Guanine nucleotide-binding protein G(i) subunit alpha-1 (Homo sapiens) (UniProt P63096). Kind of test: qHTS Assay for Inhibitors of RGS12 GoLoco Motif Activity (Green Fluorophore) (AID 879).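 Note: negative values mean loss of peptide binding seen as reduced polarization.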 Summed up:
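Fluorescence polarization assay: 50 nM Gαi1 with 10 nM FITC-labeled RGS12 GoLoco peptide in 10 mM Tris pH 7.5, 150 mM NaCl, 0.1 mM GDP, 0.05% NP40, 10 min at room temperature with compound.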

The nature of test [10]: qHTS Assay for Identification of Small Molecule Agonists for Thrombopoietin (TPO) Signaling Pathway (AID 917). Summed up:
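We measured Glycoprotein IIb promoter–luciferase output in IL-3-starved Ba/F3 murine cells expressing the human TPO receptor after 24 hrs at 37 C with compounds and 26 pM TPO.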

In test [11] the target is Muscarinic acetylcholine receptor M1 (Rattus norvegicus) (UniProt P08482). Kind of test: qHTS Assay for Antagonists of Acetylcholine Muscarinic M1 Receptor: Kinetic Measurement of Intracellular Calcium Response (AID 943).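 Note: Fluo-4 calcium signal as peak divided by basal fluorescence over 4 min; series mostly up to about 35 µM; nearly all actives have a fitted effect of over 75% in size.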 In a few lines: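 Intracellular calcium flux, recorded with Fluo-4 in a kinetic plate reader, served as signal; the response to carbachol at EC80 (100 nM final) was taken as maximal over minimal fluorescence after a 10 min compound pre-incubation in rat M1-CHO cells.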
Sequence of Muscarinic acetylcholine receptor M1 (Rattus norvegicus) (P08482 whole entry, looked up): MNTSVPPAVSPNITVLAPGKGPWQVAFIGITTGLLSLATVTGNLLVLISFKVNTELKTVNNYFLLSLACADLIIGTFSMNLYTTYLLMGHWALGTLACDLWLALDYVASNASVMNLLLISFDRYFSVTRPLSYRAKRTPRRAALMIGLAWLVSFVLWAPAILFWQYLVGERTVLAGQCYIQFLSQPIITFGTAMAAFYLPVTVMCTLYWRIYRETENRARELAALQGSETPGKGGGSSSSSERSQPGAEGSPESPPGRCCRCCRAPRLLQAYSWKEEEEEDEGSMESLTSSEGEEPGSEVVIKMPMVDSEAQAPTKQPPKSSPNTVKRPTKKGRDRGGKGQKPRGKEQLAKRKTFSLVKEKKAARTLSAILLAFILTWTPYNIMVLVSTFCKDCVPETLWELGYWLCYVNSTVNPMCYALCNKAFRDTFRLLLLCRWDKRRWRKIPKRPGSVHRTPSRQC

Test [12] shares this target. Kind of test: qHTS Assay for Antagonists of Acetylcholine Muscarinic M1 Receptor: Measurement of IP-One Response (AID 944). Note: nearly all actives have a fitted effect of over 75% in size. In a few lines: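 Steps: plate transfected CHO-M1 cells overnight; add test compound, 10 min; add carbachol (200 nM, EC80) in stimulation buffer with LiCl; incubate 30 min; add labelled IP1 tracer and anti-IP1 antibody in lysis buffer; read HTRF after 10 min.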

Test [13] deals with Pyruvate kinase (Leishmania mexicana) (UniProt Q27686). Put plainly: qHTS Validation Assay for Inhibitors of Leishmania Mexicana Pyruvate Kinase (AID 945). In a few lines:
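Eight-point qHTS titrations in triplicate, data normalized to DMSO neutral control. Reaction: 0.2 nM LmPYK E451W mutant, 0.5 mM PEP, 0.1 mM ADP, 7 mM MgCl2, pH 7.2, one hour at room temperature; luminescent ATP detection.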

Test [14] deals with Alpha-galactosidase A (Homo sapiens) (UniProt P06280). Put plainly: Counterscreen for Glucocerebrosidase Inhibitors: qHTS Assay for Human alpha-Galactosidase at pH 4.5 (AID 992). Summed up:
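Human enzyme (2 nM) with 80 uM 4-methylumbelliferyl alpha-D-galactopyranoside in 50 mM citric acid, 0.005% Tween-20, pH 4.5, 20 min at room temperature. Compounds 0.7 nM–77 uM; fluorescence Ex 365/Em 440 after pH 10 stop; AC50 from Hill fits.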

For test [15], the target named is alpha-glucosidase (Oryza sativa, rice) (UniProt Q653V4). Put plainly: Counterscreen for Glucocerebrosidase Inhibitors: qHTS Assay for Rice alpha-Glucosidase at pH 5.0 (AID 997). In a few lines: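 Rice alpha-glucosidase (4 nM final) with 400 uM 4-methylumbelliferyl-alpha-D-glucopyranoside in citrate buffer pH 5.0, 20 min at room temperature, stopped at pH 10; fluorescence 365/440 nm, compounds 0.7 nM–77 uM, AC50 from Hill fits.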

Test [16] addresses Cytochrome P450 2C9 (Homo sapiens) (UniProt P11712). Put plainly: qHTS Assay for Inhibitors and Substrates of Cytochrome P450 2C9 (AID 883). Note: potency is the fitted concentration of half-maximal effect; nearly all actives have a fitted effect of over 60% in size. In a few lines:
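A luminogenic readout tracked human CYP2C9 (10nM) converting deoxyluciferin (100uM, at KM) in 25mM KPO4 during 60 min at 37C with regenerated NADPH. Values normalized to 57uM sulphaphenazole as complete inhibition.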

The target of test [17] is Cytochrome P450 2C19 (Homo sapiens) (UniProt P33261). Put plainly: qHTS Assay for Inhibitors and Substrates of Cytochrome P450 2C19 (AID 899). Note: potency is the fitted concentration of half-maximal effect; nearly all actives have a fitted effect of over 60% in size. Summed up:
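NADPH-dependent conversion of Luciferin-H EGE (10uM, at KM) by 5nM enzyme in 50mM KPO4, 60 min at 37C following 10 min compound preincubation. Stopped with luciferin detection buffer; luminescence read after 20 min.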

Test [18] addresses Cytochrome P450 3A4 (Homo sapiens) (UniProt P08684). Kind of test: qHTS Assay for Inhibitors and Substrates of Cytochrome P450 3A4 (AID 884). Note: nearly all actives have a fitted effect of over 50% in size. Note: potency is the fitted concentration of half-maximal effect. In a few lines:
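20 nM human CYP3A4 with 25 uM Luciferin-PPXE (at KM) in 200 mM KPO4, preincubated 10 min with compound; NADPH regeneration started a 60 min RT reaction. Luciferin detected by luminescence, normalized to 57 uM ketoconazole as full inhibition.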

Test [19] shares this target. Put plainly: qHTS Assay for Activators of Cytochrome P450 3A4 (AID 885). Note: nearly all actives have a fitted effect of over 65% in size. Note: potency is the fitted concentration of half-maximal effect. Summed up: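 Human CYP3A4 (20 nM) with Luciferin-PPXE at 25 uM (its KM) in 200 mM KPO4; 10 min compound preincubation, then NADPH regeneration and 60 min reaction at RT. Luciferin read by luminescence; normalized to 57 uM ketoconazole full inhibition.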
Test [20] concerns the target Cytochrome P450 1A2 (Homo sapiens) (UniProt P05177). Kind of test: p450-cyp1a2 (AID 410; calls by dose curve; note: potency is the fitted concentration of half-maximal effect). Summed up: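 Inhibition was calculated relative to 57 uM furafylline (full inhibition). The reaction used human CYP1A2 at 20nM with Luciferin-ME at its Km, 100uM, driven by an NADPH-regenerating system for 60 min at room temperature.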
A short description of test [21]: qHTS Assay for Identification of Small Molecule Antagonists for NFkB Signaling Pathway (AID 895; active = well fitted inhibition curve with a large enough effect in the signal ratio, with a control signal flat, not every such curve was filed as active; the % refers to the signal ratio). In a few lines: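 NFkB-bla ME-180 cervical carcinoma cells with beta-lactamase reporter under NFkB response element; compounds added, then TNF alpha at 10 pM final (EC50), 5 h at 37 C. LiveBLAzer substrate 2 h, room temperature; emission 460/530 nm at 405 nm excitation.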

A short description of test [22]: qHTS Assay for Identification of Small Molecule Antagonists for Thrombopoietin (TPO) Signaling Pathway (AID 918). Note: potency is the fitted concentration of half-maximal effect; nearly all actives have a fitted effect of over 60% in size. Conditions: TPO-dependent cell signaling reporter, antagonist mode. In a few lines:
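First, Ba/F3 reporter cells expressing human TPO receptor were held overnight without IL-3. Next, compound and 26 pM TPO were added. After 24 hrs incubation at 37 C, luciferase luminescence under the Glycoprotein IIb promoter was recorded.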

Sequence of Cytochrome P450 3A4 (Homo sapiens) (P08684 whole entry, looked up): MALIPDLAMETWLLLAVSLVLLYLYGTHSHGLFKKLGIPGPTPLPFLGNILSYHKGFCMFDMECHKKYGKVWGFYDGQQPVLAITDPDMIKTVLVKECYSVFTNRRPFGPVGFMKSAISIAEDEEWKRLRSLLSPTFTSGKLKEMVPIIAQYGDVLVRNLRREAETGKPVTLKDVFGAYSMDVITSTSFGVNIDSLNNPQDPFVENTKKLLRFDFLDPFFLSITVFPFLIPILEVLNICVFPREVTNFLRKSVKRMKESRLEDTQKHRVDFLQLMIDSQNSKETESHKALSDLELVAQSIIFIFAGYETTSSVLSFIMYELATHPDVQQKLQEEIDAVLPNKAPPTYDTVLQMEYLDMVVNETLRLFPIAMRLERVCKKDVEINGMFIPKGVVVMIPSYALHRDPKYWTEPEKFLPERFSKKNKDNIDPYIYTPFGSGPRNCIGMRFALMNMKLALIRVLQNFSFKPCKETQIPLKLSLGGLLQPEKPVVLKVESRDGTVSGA
Sequence of DNA dC->dU-editing enzyme APOBEC-3G (Homo sapiens) (Q9HC16 whole entry, looked up): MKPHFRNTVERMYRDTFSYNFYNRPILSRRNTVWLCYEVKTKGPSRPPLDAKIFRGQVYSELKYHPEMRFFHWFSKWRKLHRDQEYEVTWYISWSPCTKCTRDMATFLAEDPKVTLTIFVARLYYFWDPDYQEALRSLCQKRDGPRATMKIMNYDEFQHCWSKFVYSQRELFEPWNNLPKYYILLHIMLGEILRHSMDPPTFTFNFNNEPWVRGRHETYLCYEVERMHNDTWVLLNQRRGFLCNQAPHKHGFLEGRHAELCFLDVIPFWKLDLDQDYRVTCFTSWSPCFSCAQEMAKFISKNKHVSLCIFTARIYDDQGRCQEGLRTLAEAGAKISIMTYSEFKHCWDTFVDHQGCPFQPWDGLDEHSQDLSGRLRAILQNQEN
Sequence of 3',5'-cyclic-AMP phosphodiesterase 4B (Homo sapiens) (Q07343 whole entry, looked up): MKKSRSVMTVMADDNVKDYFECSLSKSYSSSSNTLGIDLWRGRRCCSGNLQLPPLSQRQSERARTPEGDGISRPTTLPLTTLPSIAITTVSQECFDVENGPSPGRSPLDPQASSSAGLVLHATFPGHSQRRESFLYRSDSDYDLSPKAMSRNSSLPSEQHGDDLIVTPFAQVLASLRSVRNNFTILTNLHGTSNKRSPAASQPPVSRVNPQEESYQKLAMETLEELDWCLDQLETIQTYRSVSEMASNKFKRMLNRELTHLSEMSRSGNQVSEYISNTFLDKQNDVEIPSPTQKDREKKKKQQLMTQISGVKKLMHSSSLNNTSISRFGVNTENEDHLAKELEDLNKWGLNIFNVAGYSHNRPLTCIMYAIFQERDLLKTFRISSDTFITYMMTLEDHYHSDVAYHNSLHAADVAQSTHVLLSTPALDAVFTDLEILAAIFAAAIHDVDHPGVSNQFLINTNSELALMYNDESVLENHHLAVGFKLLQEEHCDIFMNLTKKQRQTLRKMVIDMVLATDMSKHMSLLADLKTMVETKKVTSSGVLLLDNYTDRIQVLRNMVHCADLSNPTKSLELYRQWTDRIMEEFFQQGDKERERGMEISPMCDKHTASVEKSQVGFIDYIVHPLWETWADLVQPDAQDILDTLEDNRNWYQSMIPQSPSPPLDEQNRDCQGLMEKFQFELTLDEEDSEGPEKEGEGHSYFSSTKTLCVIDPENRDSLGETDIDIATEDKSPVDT
Sequence of Pyruvate kinase (Leishmania mexicana) (Q27686 2-499 E452W): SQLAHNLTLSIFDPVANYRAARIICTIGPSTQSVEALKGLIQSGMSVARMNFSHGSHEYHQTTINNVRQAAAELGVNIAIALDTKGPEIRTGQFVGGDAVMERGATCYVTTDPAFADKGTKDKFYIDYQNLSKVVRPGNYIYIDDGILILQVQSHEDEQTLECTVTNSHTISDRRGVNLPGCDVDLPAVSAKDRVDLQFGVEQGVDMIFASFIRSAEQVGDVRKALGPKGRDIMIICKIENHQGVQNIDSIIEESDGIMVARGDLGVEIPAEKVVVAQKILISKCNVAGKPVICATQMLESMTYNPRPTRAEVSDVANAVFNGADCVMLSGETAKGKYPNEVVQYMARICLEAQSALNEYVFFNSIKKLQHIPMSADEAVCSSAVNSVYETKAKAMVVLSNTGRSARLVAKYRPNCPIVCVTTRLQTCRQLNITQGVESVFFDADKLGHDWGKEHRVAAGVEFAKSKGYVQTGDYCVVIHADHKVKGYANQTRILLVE
Sequence of Cytochrome P450 2D6 (Homo sapiens) (P10635 whole entry, looked up): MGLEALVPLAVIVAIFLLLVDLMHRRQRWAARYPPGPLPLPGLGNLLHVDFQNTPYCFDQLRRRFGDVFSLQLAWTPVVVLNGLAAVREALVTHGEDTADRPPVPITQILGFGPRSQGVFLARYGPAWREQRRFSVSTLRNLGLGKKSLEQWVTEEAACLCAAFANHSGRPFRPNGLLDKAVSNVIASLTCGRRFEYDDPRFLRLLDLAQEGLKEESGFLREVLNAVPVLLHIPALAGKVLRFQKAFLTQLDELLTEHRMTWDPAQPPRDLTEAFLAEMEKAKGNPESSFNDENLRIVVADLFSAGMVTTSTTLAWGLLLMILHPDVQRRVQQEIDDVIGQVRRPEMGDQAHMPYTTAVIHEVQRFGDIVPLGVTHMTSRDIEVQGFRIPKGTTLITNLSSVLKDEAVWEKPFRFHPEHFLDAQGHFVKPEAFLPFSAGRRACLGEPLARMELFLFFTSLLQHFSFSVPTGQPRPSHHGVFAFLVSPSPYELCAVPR
Sequence of Guanine nucleotide-binding protein G(i) subunit alpha-1 (Homo sapiens) (P63096 whole entry, looked up): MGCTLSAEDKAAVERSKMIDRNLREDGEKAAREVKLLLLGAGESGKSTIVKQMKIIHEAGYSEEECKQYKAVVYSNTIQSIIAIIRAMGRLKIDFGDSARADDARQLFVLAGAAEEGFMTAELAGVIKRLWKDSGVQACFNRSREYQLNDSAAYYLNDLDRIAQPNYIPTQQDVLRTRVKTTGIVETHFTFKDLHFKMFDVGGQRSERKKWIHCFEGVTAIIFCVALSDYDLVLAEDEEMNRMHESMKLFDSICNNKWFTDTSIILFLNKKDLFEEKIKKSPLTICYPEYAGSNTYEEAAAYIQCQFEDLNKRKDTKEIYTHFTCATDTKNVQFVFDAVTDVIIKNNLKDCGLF

As for `CNc1ncnc2c1ncn2[C@H]1C[C@H](OP(=O)(O)O)[C@H](COP(=O)(O)O)O1`, the Potency in test [1] is above 46 µM; in test [2], above 46 µM; in [4], 5.01 µM (active). The Potency entry in test [3], in [5], in [6] and in test [7] was “inactive” in each case.
As to `O=C(/C=C\c1ccc(O)c(O)c1)O[C@@H](Cc1ccc(O)c(O)c1)C(=O)O`, the Potency in test [1] was above 46 µM; in test [2], above 46 µM; in test [7], 4.74 µM (active). In addition, the Potency entry in [6] was “inactive”.
`C[C@@H]1CNCCN1S(=O)(=O)c1cccc2cnccc12`: the Potency in [1] and in test [2] was above 46 µM throughout. Also, the Potency entry in test [3], in [8], in [10], in [11], in [12] and in [13] was “inactive” each time. Moreover, the Potency entry in [6] and in test [7] was “inactive” throughout. The result in test [9], in test [14] and in [15] was inactive.
With `Cc1c(C(=O)NN2CCOCC2)nn(-c2ccc(Cl)cc2Cl)c1-c1ccc(I)cc1`, the Potency in test [1] was above 46 µM; in test [2] it was above 46 µM; in [16], 6.31 µM (active); in [17], 7.94 µM (active). Besides, the Potency result in test [3], in test [8], in test [6] and in test [7] was “inactive” each time.
Regarding `N[C@H](C(=O)O)[C@@H]1[C@@H](C(=O)O)C1(F)F`, the Potency in test [2] is above 46 µM. Also, the Potency entry in test [3], in test [6] and in test [7] was “inactive” throughout.
For the compound `Cc1c(C2CCN(CCc3ccccc3)CC2)noc1-c1ccc(Cl)cc1`, the Potency in test [1] is above 46 µM; in test [2] it was above 46 µM; in test [19], 15.8 µM (active). In addition, the Potency entry in [3], in test [18], in [5], in test [6] and in [7] was “inactive” in each case.
In the case of `N=C(N)S/C=C\C(=O)O`, the Potency in test [1] and in test [2] was above 46 µM throughout. Further, the Potency result in test [3], in test [6] and in test [7] was “inactive” each time.
Take `CCCCCCCCC(=O)NCc1cc(OC)c(O)cc1I`: the Potency in test [20] was 12.6 µM (active); in test [1], above 46 µM; in test [2] it was above 46 µM; in [18], 3.16 µM (active); in test [4], 7.94 µM (active). Moreover, the Potency entry in test [3], in test [19], in test [6] and in test [7] was “inactive” throughout.
Consider `CCCCCCCCCCCCC/C=C\[C@@H](O)[C@@H](N)CO`, for which the Potency in test [20] was 15.8 µM (active); in test [2] it was above 46 µM; in test [22], 10 µM (active); in [5] it was 50.1 µM (active). Besides, the Potency result in test [8], in [18], in test [21], in [11], in test [13] and in test [6] was “inactive” throughout. Further, the Potency result in [7] was “inactive”. The compound was classed as inactive in [9], in test [14] and in test [15].
